Source: PubChem BioAssay (Tox21)
A number with no mark means an inactive call. Calls of active or inactive are those of the source. Calls come from the whole dose curve; as a rule, active = well fitted curve in the direction sought with a large enough effect in the repeat runs; inconclusive = weak or mixed curves; inactive = flat fitted curve, though single readings scatter.

Assay: qHTS assay to test for compound auto fluorescence at 590 nm (red) in HEK293 cells (AID 720679)
Conditions: red autofluorescence 540/590 nm; series mostly up to 91.3 µM
Excerpt: National Center for Advancing Translational Sciences [NCATS]
NIH Chemical Genomics Center [NCGC]
U.S. Environmental Protection Agency [EPA]
National Institutes of Environmental Health Sciences [NIEHS]
National Toxicology Program [NTP]
U.S. Food and Drug Administration [FDA]
Compound auto fluorescence often interferes with screening of the compound library against various biological targets and signaling pathways. Some of these compounds may have fluorophoric properties. Such properties may interfere with the assay outputs resulting in false positives and/or negatives. To decrease such complications and ensure the compound activities are relevant in terms of biological response, the Tox21 10K compound library was screened for auto fluorescence.
From the fluorophores used as reporter signals in our screening assays, the auto fluorescence equivalencies of compounds against three fluorophores have been evaluated: Triamterene, Fluorescein and Rose Bengal sodium for blue, green and red fluorescence, respectively. The fluorescence intensities were measured using Excitation/Emission wavelengths at 405/460nm, 485/535nm and 540/590nm for blue, green and red labels, respectively. This assay includes the red fluorescence data.
Tox21 Assay Protocol Summary:
2,000 HEK293 cells in 5 uL of culture medium containing 10% dialyzed FBS per well were dispensed into black wall/clear bottom 1536-well plates using a Multidrop Combi Dispenser (Thermo Scientific). The assay plates were incubated for 4-5 hr at 37C to allow cell attachment to the well bottom, followed by the transfer of 23 nL compound or DMSO vehicle by a pintool work station (Kalypsys, San Diego, CA). After the assay plates were incubated overnight at 37C and 5% CO2, fluorescence intensities in the assay plates were measured by an Envision (PerkinElmer, Shelton, CT) plate reader using three labels for measuring blue, green and red fluorescence at […] 460, 535 and 590nm respectively.
% is set by controls: 0 for no effect and ±100 for the full control effect.

Row | Structure (SMILES) | outcome | fluorescence, % of fluorescent control
1 | O=C(O)COc1nc(Cl)c(Cl)cc1Cl | inactive | 
2 | CC(=O)C(Cl)(Cl)Cl | inactive | 
3 | Fc1cccc(Cl)c1CCl | inactive | 
4 | C[C@@H]1O[C@@H](O[C@H]2C[C@@H](O)[C@]3(CO)[C@H]4[C@H](O)C[C@]5(C)[C@@H](C6=CC(=O)OC6)CC[C@]5(O)[C@@H]4CC[C@]3(O)C2)[C@H](O)[C@H](O)[C@H]1O | inactive | 
5 | O=c1[nH]c2ccccc2n1C1CCN(CCCC(c2ccc(F)cc2)c2ccc(F)cc2)CC1 | inactive | 
6 | O=C(CCl)Nc1ccccc1 | inactive | 
7 | CC(C)CC(C)Nc1ccc(Nc2ccccc2)cc1 (stereo not given) | inactive | 
8 | S=C(SSC(=S)N1CCCCC1)N1CCCCC1 | inactive | 
9 | CC(=O)/C=C/c1ccc2c(c1)OCO2 | inactive | 
10 | CCOC(=O)OC1=C(c2cc(C)ccc2C)C(=O)NC12CCC(OC)CC2 (stereo not given) | inactive | 
11 | Cc1c(Cl)c(=O)oc2cc(OP(=O)(OCCCl)OCCCl)ccc12 | inactive | 
12 | S=C=Nc1cccc2ccccc12 | inactive | 
13 | CC(Cc1ccc(C(C)(C)C)cc1)CN1C[C@@H](C)O[C@@H](C)C1 (stereo not given in full) | inactive | 
14 | ClC(Cl)=C(Cl)Cl | inactive | 
15 | c1ccc2c(c1)[nH]c1cnccc12 | inactive | 
16 | CC1(C)CC/C(=C/c2ccc(Cl)cc2)C1(O)Cn1cncn1 (stereo not given) | inactive | 
17 | CCCCCCCCCCCCCCCCCCn1cc[n+](C)c1 | inactive | 
18 | CC(C)OC(=S)S | inactive | 
19 | N#CNC#N | inactive | 
20 | Clc1ccc(CSC(Cn2ccnc2)c2ccc(Cl)cc2Cl)cc1 (stereo not given) |  | 0.517% [at 18.6 µM]

Row | Structure (SMILES) | outcome | fluorescence, % of fluorescent control
21 | CC(C)OC(=O)C(O)(c1ccc(Cl)cc1)c1ccc(Cl)cc1 | inactive | 
22 | C=CC(=O)OCC(COC(=O)C=C)(COC(=O)C=C)COC(=O)C=C | inactive | 
23 | CC(C)N1C(=O)N(c2ccccc2)CSC1=NC(C)(C)C | inactive | 
24 | Nc1ccccc1C(=O)Oc1ccc2ccccc2c1 | inactive | 
25 | ClC1=C(Cl)C2(Cl)C3C(Cl)C=CC3C1(Cl)C2(Cl)Cl (stereo not given) | inactive | 
26 | CCCCCCCCCCCCCCC(Br)C(=O)O (stereo not given) | inactive | 
27 | CC(C)(O)c1cnn2c(-c3ccc(F)c(-c4c(F)cccc4C#N)c3)cnc2n1 | inactive | 
28 | CCc1nn(C)c(C(=O)NCc2ccc(C(C)(C)C)cc2)c1Cl | inactive | 
29 | O=C(O)C1C2CCC(O2)C1C(=O)O (stereo not given) | inactive | 
30 | Cc1cc(C)cc(OP(=O)(Oc2cc(C)cc(C)c2)Oc2cc(C)cc(C)c2)c1 | inactive | 
31 | Oc1ccc(C2(c3ccc(O)cc3)c3ccccc3-c3ccccc32)cc1 | inactive | 
32 | COC12CC[C@@]3(C[C@@H]1C(C)(O)C(C)(C)C)[C@H]1Cc4ccc(O)c5c4[C@@]3(CCN1CC1CC1)[C@H]2O5 (stereo not given in full) | inactive | 
33 | CCC(C)(C)C(=O)OC1=C(c2ccc(Cl)cc2Cl)C(=O)OC12CCCCC2 | inactive | 
34 | COc1cc(C=O)cc2c1[C@H](COC(N)=O)[C@]1(OC(C)=O)ON2C[C@H]2[C@@H]1N2C(C)=O | inactive | 
35 | CN(C)C(=S)[S-].CN(C)C(=S)[S-].[Cu+2] |  | 0.0936% [at 18.6 µM]
36 | CSCCCN=C=S | inactive | 
37 | CC[C@H](C)[C@H]1O[C@]2(C=C[C@@H]1C)C[C@@H]1C[C@@H](C/C=C(\C)[C@@H](O[C@H]3C[C@H](OC)[C@@H](O[C@H]4C[C@H](OC)[C@@H](O)[C@H](C)O4)[C@H](C)O3)[C@@H](C)/C=C/C=C3\CO[C@@H]4[C@H](O)C(C)=C[C@@H](C(=O)O1)[C@]34O)O2 | inactive | 
38 | c1ccc(Nc2ccc3ccccc3c2)cc1 | inactive | 
39 | CCCCCCCCCCCCCCCC[n+]1ccccc1 | inactive | 
40 | CC(C)CCCCCOC(=O)c1ccccc1C(=O)OCCCCCC(C)C | inactive | 
